What all share (design): scale not given: direction of the effect not stated beside the values
The target of experiment [1] is Protein translocase subunit SecA (Escherichia coli (strain K12)) (UniProt P10408). Kind of experiment: Assay to Identify E. coli SecA ATPase Inhibitors. Format: functional. The note with it: 30 µM.
For experiment [2], the target named is T1, Ubiquitin-activating enzyme e1, putative (Leishmania donovani (strain BPK282A1)) (UniProt E9BSI1).
T1 sequence (whole entry): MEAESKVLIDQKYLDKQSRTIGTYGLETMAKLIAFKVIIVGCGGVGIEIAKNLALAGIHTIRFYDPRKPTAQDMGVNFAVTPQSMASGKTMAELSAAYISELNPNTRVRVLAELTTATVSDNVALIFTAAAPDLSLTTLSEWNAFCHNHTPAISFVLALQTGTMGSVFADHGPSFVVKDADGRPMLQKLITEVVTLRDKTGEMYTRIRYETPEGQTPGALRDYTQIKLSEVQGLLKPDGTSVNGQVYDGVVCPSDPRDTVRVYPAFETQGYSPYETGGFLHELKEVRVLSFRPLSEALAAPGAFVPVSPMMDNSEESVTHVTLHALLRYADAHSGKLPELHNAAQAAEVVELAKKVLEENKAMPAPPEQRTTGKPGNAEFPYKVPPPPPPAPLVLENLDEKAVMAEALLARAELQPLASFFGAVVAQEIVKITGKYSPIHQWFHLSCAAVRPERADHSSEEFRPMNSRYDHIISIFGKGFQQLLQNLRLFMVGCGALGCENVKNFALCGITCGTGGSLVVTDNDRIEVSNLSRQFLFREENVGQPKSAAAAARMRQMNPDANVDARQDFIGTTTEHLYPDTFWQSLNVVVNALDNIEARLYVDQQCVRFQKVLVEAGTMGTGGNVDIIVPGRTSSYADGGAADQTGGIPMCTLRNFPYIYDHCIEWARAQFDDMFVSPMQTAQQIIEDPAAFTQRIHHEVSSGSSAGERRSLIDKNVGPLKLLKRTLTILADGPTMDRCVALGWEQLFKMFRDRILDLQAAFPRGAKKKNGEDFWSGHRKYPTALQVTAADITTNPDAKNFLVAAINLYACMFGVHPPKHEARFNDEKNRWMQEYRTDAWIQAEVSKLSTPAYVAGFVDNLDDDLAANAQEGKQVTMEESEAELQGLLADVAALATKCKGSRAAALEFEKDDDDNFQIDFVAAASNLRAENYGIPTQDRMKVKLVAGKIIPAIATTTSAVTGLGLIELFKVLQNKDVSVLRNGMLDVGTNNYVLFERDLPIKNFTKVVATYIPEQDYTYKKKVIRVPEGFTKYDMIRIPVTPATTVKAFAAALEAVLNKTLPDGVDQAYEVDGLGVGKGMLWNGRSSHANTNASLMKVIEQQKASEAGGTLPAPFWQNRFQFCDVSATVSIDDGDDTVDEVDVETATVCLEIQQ
The experiment in a line: Leishmania donovani Ubiquitin Activating Enzyme (LdE1). The note with it: 30 µM. Format: functional.

The target of experiment [3] is Sialic acid-binding Ig-like lectin 9 (Homo sapiens) (UniProt Q9Y336). Kind of experiment: Hs-Siglec9 ALPHAscreen SOP 20170721. The note with it: 10 µM. On the technique in general: Alpha assays give light when donor and acceptor beads are brought close together.
The next experiment relates to Trypanosoma cruzi. Kind of experiment: Trypanosoma cruzi phosphomannomutase and mannose-1-phosphate guanylyltransferase assay. The class given is functional. Conditions: 10 µM.
Experiment [4] addresses T2, Arginase-2, mitochondrial (Homo sapiens) (UniProt P78540).
T2 sequence (whole entry): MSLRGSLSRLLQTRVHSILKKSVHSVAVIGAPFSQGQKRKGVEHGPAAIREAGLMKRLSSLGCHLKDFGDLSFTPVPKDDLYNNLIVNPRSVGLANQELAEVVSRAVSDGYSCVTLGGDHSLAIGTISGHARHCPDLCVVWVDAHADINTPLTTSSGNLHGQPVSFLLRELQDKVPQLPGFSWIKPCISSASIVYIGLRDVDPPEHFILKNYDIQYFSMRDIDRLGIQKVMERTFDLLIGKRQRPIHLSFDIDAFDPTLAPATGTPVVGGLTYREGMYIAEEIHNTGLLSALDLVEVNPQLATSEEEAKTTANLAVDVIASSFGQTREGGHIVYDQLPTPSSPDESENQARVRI
Kind of experiment: in vitro enzyme assay to detect the production of urea directly proportional to the activity of Arginase II. Further: in the data most compounds retested in dose-response had high values. Format: functional. The note with it: 33.3 µM.

In experiment [5] the target is T3, Proteasome subunit beta (Trypanosoma cruzi) (UniProt O96673).
T3 sequence (whole entry): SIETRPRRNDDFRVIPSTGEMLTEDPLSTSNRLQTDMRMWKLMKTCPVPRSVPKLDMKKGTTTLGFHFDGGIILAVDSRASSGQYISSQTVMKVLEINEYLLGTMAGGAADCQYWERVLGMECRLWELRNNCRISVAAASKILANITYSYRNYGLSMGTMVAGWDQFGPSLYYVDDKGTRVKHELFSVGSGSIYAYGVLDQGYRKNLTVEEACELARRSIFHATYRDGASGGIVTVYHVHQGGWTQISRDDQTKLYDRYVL
The experiment in a line: Trypanosoma cruzi proteasome chymotrypsin-like activity (TcProtChymo) assay. Further: in the data most compounds retested in dose-response had high values. The note with it: 9.37 µM. The class given is functional.

Another experiment is filed under the species Homo sapiens. Kind of experiment: To identify inhibition of the IFN signalling (Jak-Stat) pathway via expression of an eGFP reporter gene under the control of an IFN-stimulated response element (ISRE) containing MxA promoter. Format: functional. Conditions: 30 µM. (Reporter assays use an easily measured gene product as a stand-in for the process of interest.)

The target of experiment [6] is T4, Tyrosyl-tRNA synthetase, putative (Trypanosoma cruzi (strain CL Brener)) (UniProt Q4DSP6).
T4 sequence (whole entry): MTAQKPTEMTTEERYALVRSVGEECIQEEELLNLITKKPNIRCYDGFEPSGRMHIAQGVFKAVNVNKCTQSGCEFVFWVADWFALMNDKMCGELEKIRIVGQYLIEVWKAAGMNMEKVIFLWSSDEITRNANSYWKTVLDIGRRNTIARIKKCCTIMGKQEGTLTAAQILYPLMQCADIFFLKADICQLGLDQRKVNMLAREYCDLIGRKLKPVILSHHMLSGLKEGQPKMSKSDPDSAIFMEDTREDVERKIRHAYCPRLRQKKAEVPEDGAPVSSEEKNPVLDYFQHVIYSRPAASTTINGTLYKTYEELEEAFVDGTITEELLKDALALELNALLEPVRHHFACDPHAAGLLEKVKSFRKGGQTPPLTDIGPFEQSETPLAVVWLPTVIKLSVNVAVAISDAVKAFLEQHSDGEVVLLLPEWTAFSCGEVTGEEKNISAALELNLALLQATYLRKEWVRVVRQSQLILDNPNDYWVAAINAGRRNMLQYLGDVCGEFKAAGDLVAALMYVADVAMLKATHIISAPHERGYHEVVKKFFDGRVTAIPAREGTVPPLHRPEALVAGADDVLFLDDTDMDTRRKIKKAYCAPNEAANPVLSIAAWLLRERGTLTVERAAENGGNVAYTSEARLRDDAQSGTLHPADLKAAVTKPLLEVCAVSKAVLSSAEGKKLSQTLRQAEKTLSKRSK
The experiment in a line: Trypanosoma cruzi tyrosyl tRNA synthetase (TcYRS) _High Tyrosine SOP. Further: in the data most compounds retested in dose-response had high values. The note with it: 30 µM. The class given is functional.

For experiment [7], the target named is T4, Tyrosyl-tRNA synthetase, putative (Trypanosoma cruzi (strain CL Brener)). Kind of experiment: Trypanosoma cruzi tyrosyl tRNA synthetase (TcYRS) SOP. The class given is functional. The note with it: 30 µM.
The target in experiment [8] is Chromo domain-containing protein 1 (Saccharomyces cerevisiae (strain ATCC 204508 / S288c) (Baker's yeast)) (UniProt P32657). The experiment in a line: ScCHD-1 Enzyme Inhibition Assay. Further: in the data most compounds retested in dose-response had high values. The class given is functional. Conditions: 30 µM.

For part of these data: Potency and affinity values are given separately.

Sequence of Protein translocase subunit SecA (Escherichia coli (strain K12)) (P10408 whole entry): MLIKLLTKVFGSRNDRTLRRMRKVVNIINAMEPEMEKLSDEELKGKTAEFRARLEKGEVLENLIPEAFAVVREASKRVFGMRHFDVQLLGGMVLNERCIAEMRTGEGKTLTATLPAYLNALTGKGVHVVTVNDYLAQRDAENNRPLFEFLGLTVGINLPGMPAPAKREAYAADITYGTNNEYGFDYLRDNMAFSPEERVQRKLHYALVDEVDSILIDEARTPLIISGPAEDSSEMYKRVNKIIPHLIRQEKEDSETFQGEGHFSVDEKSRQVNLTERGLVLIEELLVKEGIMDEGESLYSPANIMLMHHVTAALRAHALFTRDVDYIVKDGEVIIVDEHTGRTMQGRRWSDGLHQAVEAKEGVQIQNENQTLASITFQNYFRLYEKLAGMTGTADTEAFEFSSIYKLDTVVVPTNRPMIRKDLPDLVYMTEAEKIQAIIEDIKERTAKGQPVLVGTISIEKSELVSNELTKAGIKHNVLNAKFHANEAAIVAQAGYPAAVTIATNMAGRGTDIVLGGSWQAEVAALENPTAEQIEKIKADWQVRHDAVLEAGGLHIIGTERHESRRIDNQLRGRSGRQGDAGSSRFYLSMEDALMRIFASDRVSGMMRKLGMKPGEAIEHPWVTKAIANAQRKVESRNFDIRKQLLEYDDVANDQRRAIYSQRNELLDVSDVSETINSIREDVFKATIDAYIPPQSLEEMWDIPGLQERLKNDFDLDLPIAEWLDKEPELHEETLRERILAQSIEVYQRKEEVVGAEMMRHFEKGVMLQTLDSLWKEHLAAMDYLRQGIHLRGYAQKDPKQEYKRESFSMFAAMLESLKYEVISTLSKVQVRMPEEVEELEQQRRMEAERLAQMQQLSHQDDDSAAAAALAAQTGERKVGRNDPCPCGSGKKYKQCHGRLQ
Sequence of Sialic acid-binding Ig-like lectin 9 (Homo sapiens) (Q9Y336 whole entry): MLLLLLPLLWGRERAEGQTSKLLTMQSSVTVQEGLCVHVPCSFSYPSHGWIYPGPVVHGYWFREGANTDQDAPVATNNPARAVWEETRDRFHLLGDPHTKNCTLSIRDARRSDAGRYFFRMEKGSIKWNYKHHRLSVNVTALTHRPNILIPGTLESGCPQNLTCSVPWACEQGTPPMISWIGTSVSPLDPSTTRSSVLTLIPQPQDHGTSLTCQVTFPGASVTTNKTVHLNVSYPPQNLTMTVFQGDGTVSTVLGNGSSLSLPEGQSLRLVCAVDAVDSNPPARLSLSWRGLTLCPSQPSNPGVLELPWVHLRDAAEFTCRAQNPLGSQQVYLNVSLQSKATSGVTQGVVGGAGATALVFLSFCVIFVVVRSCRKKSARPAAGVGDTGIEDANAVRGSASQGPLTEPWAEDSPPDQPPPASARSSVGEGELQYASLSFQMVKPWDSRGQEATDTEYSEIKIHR
Sequence of Chromo domain-containing protein 1 (Saccharomyces cerevisiae (strain ATCC 204508 / S288c) (Baker's yeast)) (P32657 whole entry, the tested form may be a part): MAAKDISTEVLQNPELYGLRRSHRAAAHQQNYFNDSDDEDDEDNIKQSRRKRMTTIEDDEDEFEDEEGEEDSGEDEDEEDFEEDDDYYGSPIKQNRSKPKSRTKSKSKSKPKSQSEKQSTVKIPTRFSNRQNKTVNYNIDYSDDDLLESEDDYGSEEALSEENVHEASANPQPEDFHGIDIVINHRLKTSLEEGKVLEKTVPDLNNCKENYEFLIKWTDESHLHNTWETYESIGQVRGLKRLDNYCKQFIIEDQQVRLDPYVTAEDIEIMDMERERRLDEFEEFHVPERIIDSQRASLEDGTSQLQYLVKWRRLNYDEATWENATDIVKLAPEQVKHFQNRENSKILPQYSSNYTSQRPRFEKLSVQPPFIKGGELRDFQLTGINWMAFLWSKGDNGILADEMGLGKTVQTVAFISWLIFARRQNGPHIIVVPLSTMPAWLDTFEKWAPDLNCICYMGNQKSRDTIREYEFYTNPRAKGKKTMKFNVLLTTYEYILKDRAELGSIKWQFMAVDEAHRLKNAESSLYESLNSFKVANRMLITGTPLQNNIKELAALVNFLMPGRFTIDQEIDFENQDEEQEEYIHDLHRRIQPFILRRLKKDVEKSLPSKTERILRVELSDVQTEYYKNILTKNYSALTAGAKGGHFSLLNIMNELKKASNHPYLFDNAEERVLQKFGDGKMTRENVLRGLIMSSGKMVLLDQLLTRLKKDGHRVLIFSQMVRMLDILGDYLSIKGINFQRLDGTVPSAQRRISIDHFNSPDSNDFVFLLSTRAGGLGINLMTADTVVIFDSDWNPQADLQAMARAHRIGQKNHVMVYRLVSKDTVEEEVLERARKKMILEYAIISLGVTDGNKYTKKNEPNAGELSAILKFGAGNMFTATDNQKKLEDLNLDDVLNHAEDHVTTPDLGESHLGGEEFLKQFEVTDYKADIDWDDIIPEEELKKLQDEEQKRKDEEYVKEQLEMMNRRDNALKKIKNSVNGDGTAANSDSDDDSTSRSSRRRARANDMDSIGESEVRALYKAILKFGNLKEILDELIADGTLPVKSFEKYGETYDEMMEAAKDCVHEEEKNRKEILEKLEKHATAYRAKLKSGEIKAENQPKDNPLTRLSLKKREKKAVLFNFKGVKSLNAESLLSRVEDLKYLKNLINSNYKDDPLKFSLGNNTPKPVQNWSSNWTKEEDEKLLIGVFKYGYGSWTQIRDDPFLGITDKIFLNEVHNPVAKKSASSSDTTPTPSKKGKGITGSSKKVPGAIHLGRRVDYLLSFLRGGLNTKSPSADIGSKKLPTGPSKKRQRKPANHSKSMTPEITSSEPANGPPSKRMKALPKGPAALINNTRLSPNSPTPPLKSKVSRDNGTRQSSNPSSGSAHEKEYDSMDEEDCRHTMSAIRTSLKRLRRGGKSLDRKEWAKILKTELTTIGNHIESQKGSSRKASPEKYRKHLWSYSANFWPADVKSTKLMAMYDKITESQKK

On to `O=C(NCc1nn(-c2ccccc2)c2c1CCC2)N1CCSCC1`, for which the Percent Effect in [1] is -6.8%; in [2] it was -2.56%; in experiment [3], -13.1%; in the experiment with Trypanosoma cruzi, 12.7%; in [4] it was -1.64%; in experiment [5] it was 7.25%. Further, the Percent Effect in the experiment listed under Homo sapiens was 15.5%; in experiment [6] it was 2.39%; in experiment [7], 13.2%; in experiment [8], -7.59%.

Regarding `NC(=O)Cn1cc(NC(=O)N2CCCC2)cn1`, the Percent Effect in experiment [1] was 1.14%; in [2] it was 12.8%; in experiment [3], -7.88%; in the experiment on Trypanosoma cruzi, -0.469%; in experiment [4], 8.61%; in [5] it was 11.7%. For the same molecule, the Percent Effect in the experiment filed under Homo sapiens is 19.1%; in [6], 5.26%; in experiment [7], 18.1%; in experiment [8] it was -4.77%.

Consider `Cc1nn(C)c(N(C)C)c1CNCc1ccc(OCC(N)=O)cc1`, for which the Percent Effect in experiment [1] was -3.65%; in experiment [2], 8%; in experiment [3], 0.758%; in the experiment with Trypanosoma cruzi it was -2.61%; in experiment [4] it was -1.33%; in [5], 13.2%. Also, the Percent Effect in the experiment filed under Homo sapiens is -6%; in [6], 5.79%; in [7], 7.69%; in [8], -13.9%.

As for `CCc1nc(C2CCCN2CCCS(=O)(=O)c2ccccc2)no1` (stereo not given), the Percent Effect is -2.94% in [1]; 15.4% in [2]; -14.9% in experiment [3]; 2.16% in the experiment on Trypanosoma cruzi; 0.41% in [4]; 13.1% in experiment [5]. The Percent Effect is 6.1% in the experiment filed under Homo sapiens, 4.31% in [6], 22.9% in [7] and -3.94% in [8].

For the molecule `CC(NC(=O)N(C)CCCOc1ccc(F)cc1)c1nncn1C` (stereo not given), the Percent Effect is -2.67% in experiment [1]; 8% in experiment [2]; -3.38% in experiment [3]; 0.803% in the experiment on Trypanosoma cruzi; 5.76% in experiment [4]; 17.4% in experiment [5]. Moreover, the Percent Effect was 8.6% in the experiment filed under Homo sapiens, 4.74% in experiment [6], 10.3% in experiment [7] and -10.2% in experiment [8].

`CC(C)NC(=O)C1CN(C(=O)Nc2ccccc2)CC12CCOCC2` (stereo not given): the Percent Effect in experiment [1] is -8.24%; in experiment [2] it was 3.9%; in experiment [3], -2.62%; in the experiment with Trypanosoma cruzi, -3.02%; in experiment [4], 1.22%; in [5], 22.9%. In addition, the Percent Effect in the experiment listed under Homo sapiens was 14.5%; in experiment [6], 6.84%; in experiment [7] it was 2.56%; in experiment [8], -3.13%.

For the molecule `CC(=O)N1C[C@@H](c2ccsc2)[C@@H]2CN(Cc3cccc(Cl)c3)CC[C@@H]21`, the Percent Effect in experiment [1] is -3.63%; in experiment [2], 9.33%; in [3] it was 5.9%; in the experiment with Trypanosoma cruzi, -1.97%; in experiment [4], 7.08%; in experiment [5], 6.9%. The Percent Effect in the experiment listed under Homo sapiens was 56.9%; in experiment [6], 9.52%; in experiment [7], 20%; in experiment [8], -24.3%.

Regarding `CCn1cc(CN(C)S(=O)(=O)c2cnn(CC)c2C)c(C)n1`, the Percent Effect is 39.4% in experiment [1]; 14.7% in [2]; -2.08% in experiment [3]; -0.986% in the experiment on Trypanosoma cruzi; 3.1% in [4]; 15.3% in [5]. The Percent Effect in the experiment filed under Homo sapiens is 39.3%; in [6], 2.12%; in experiment [7] it was 10%; in experiment [8], -20.5%.

For the molecule `CS(=O)(=O)N1CCC(NC(=O)COc2ccc(Cl)c(Cl)c2)CC1`, the Percent Effect in [1] was -0.592%; in experiment [2], 15.6%; in experiment [3], -0.737%; with Trypanosoma cruzi, -2.24%; in experiment [4] it was -2.66%; in [5] it was 3.86%. Also, the Percent Effect in the experiment listed under Homo sapiens is 10.2%; in experiment [6], 13.7%; in experiment [7] it was 28.2%; in experiment [8], -8.55%.

On to `O=C(NCCCn1ccnc1)N1CCCC1c1cccs1` (stereo not given), for which the Percent Effect was -1.21% in [1]; 12.8% in [2]; -12.2% in experiment [3]; 6.67% in the experiment with Trypanosoma cruzi; 8.2% in experiment [4]; 11% in [5]. Besides, the Percent Effect in the experiment listed under Homo sapiens was -4.65%; in [6], 7.18%; in [7], 18.1%; in [8], -5.02%.

As to `N#Cc1c(C2CC2)cc(-c2ccc(O)cc2)nc1N`, the Percent Effect was -6.18% in experiment [1]; 2.7% in experiment [2]; 3.32% in experiment [3]; -1.46% with Trypanosoma cruzi; 4.54% in experiment [4]; 23.6% in experiment [5]. In addition, the Percent Effect was 48.6% in the experiment filed under Homo sapiens, -0.532% in [6], 7.32% in [7] and -2.85% in experiment [8].

As for `Cc1ccccc1N1CCN(C(=O)c2ccc[nH]2)C(C)C1` (stereo not given), the Percent Effect is -7.84% in experiment [1]; 2.7% in experiment [2]; 33.4% in [3]; 5.92% with Trypanosoma cruzi; -2.45% in experiment [4]; 9.25% in experiment [5]. In addition, the Percent Effect was 27.5% in the experiment listed under Homo sapiens, 1.6% in experiment [6], 9.76% in experiment [7] and -1.74% in [8].

The values are drawn from ChEMBL document CHEMBL3988442, “University of Dundee, Small-Polar-MMV Screening Library” (2021).
